Bioassay records: PubChem BioAssay, National Center for Advancing Translational Sciences (NCATS)
Tau fibril FP – qHTS for Inhibitors of Tau Fibril Formation, Fluorescence Polarization; Microtubule-associated protein tau (Homo sapiens), P10636; K18 P301L tau heparin fibrillization, Alexa594 FP, 6 h; Potency, µM (titrated, usually from 57.7 µM), for the others: at the highest dose activity, negative = inhibition, most hits filed as inhibitors; 0.39% of 280,000 active; note: nearly all actives have a fitted effect of over 55% in size
Target sequence (P10636 561-689 P618L limits assumed): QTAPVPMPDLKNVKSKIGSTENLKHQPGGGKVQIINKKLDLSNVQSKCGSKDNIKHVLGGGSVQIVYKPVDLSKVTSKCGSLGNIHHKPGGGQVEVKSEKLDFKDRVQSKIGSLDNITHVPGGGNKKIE
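Compound effects on tau fibrillization are measured by Alexa 594 fluorescence polarization (ex 555, em 632 nm). K18 P301L tau is used at 15 uM with 0.24 uM labeled tracer, and 20 uM heparin induces aggregation over 6 hr at 37 C.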
JMJD2E inh – qHTS Assay for Inhibitors of Human Jumonji Domain Containing 2E (JMJD2E); Lysine-specific demethylase 4E (Homo sapiens), B2RXH2; JMJD2E catalytic domain, FDH-coupled NADH fluorescence (FDH is formaldehyde dehydrogenase); Potency, µM (doses to about 57.1 µM), inactives show at the highest dose activity change, negative = inhibition, actives largely listed as inhibitors; 1.6% of 230,000 active; AID 2147, 2009; active = well fitted inhibition curve with a large enough effect, not every such curve was filed as active; inconclusive = small, poorly fitted or top-dose-only effect, or another doubt; inactive = no such curve, though single readings can be large or run the other way;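 note: 0% = wells with enzyme and -100% = buffer wells without enzyme; nearly all actives have a fitted effect of over 50% in size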
Tau fluor cs – Counterscreen qHTS for Inhibitors of Tau Fibril Formation, Fluorescence Polarization; tau K18 P301L Alexa594 fluorescence, heparin fibrillization; Potency, µM (titrated, usually from 57.7 µM), for the others: at the highest dose activity change, negative = decrease; 0.93% of 280,000 active; note: nearly all actives have a fitted effect of over 55% in size
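Human tau K18 P301L (15 uM unlabeled, 0.24 uM Alexa 594-labeled) in 100 mM sodium acetate pH 7 with 20 uM heparin, 6 hr at 37 C. ThT 30 uM added, 1 hr ambient; Alexa 594 FP and total fluorescence read at 555/632 nm.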
Tau ThT inhib – qHTS for Inhibitors of Tau Fibril Formation, Thioflavin T Binding. Microtubule-associated protein tau (Homo sapiens), P10636. recombinant tau K18 P301L (four-repeat tau fragment), heparin-induced fibrillization, ThT fluorescence. Potency, µM (titrated, usually from 57.4 µM), for the others: at the highest dose activity, negative = inhibition, actives largely listed as inhibitors. 2.1% of 270,000 active. AID 1460, 2008; note: nearly all actives have a fitted effect of over 55% in size
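Aggregation was driven by heparin (20 uM final) acting on recombinant tau […] bearing P301L in 100 mM sodium acetate pH 7; fibrils were detected with Thioflavin T.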
RGS12 GoLoco inh – qHTS Assay for Inhibitors of RGS12 GoLoco Motif Activity (Red Fluorophore) | Guanine nucleotide-binding protein G(i) subunit alpha-1 (Homo sapiens), P63096 | Gai1:RGS12 GoLoco peptide FP, rhodamine, 10 min | Potency, µM (highest dose often 61.6 µM), inactives show at the highest dose activity, negative = inhibition, hits mostly inhibitors | 0.44% of 230,000 active; active = well fitted inhibition curve with a large enough effect, not every such curve was filed as active; inactive = no such curve, though single readings can be large or run the other way; note: nearly all actives have a fitted effect of over 30% in size
Target sequence (P63096 whole entry, looked up): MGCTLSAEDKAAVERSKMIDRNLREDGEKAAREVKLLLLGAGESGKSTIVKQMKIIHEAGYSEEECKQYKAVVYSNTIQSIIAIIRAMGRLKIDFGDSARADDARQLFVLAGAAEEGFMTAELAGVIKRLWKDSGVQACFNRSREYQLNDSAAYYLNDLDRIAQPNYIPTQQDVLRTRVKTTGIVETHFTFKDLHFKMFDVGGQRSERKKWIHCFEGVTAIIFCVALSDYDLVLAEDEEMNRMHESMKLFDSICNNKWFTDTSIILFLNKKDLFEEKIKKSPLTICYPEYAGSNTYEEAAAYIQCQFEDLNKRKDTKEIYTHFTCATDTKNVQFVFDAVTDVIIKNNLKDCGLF
Active calls of the source: *; ? = inconclusive; · = no result shown; [ ] = dose if it differs, or a comment. Rows were chosen to be rich in hits. Some 3.4% of all compounds tested hit in one or more screens of this group. Unless noted, calls come from the whole dose curve; as a rule, active = well fitted curve in the direction sought with a large enough effect; inconclusive = small, poorly fitted or top-dose-only effect, or another doubt; inactive = no such curve, though single readings can be large; an effect the other way counts as inactive or inconclusive. Unless noted, % is set by controls: 0 for no effect and ±100 for the full control effect; potency is the fitted concentration of half-maximal effect.

SMILES	Tau fibril FP	JMJD2E inh	Tau fluor cs	Tau ThT inhib	RGS12 GoLoco inh
NCCCCCCCCCCN	3%	2%	-8%	-5%	21%
COc1ccc(CN(C)S(=O)(=O)c2nnc(NC(=O)C(C)C)s2)cc1OC	-7%	·	-6%	0%	·
COc1cc(NC(=O)CCc2c(C)nn(-c3ccc(N4CCCCC4)nn3)c2C)cc(OC)c1OC	-3%	·	-25%	?	·
N[C@H](Cc1ccc(O)c(O)c1)C(=O)O	?	18µM*	-8%	16µM*	-8%
CCN(CC)c1ccc(N)cc1S(=O)(=O)Nc1ccccc1OC	?	-14%	-23%	25µM*	-27%
O=C(CCNC(=O)c1ccccc1)N=Nc1c(O)[nH]c2ccccc12	0%	0%	2%	-12%	9%
COc1ccc(N=Nc2nc3ccc(Br)cc3n2C)cc1	3%	7%	-22%	1.6µM*	-31%
CCc1ccc(NC(=O)CN2C(=O)C(c3ccc(C)cc3)=NC23CCCCC3)cc1	-15%	·	-11%	0%	·
NC(=O)COC(=O)c1ccc(Cl)c(S(=O)(=O)N(Cc2ccccc2)c2ccc(Cl)cc2)c1	?	6%	?	-16%	·
Cc1cccc(CNC(=O)CN2C(=O)CCn3nc(-c4cn(C)c5ccccc45)cc32)c1	11%	·	-24%	-15%	·
CN(c1ccc(O)cc1)c1nc(-c2ccccc2)cs1	?	-17%	16µM*[quencher]	?	9%
CC(C)(C)C(=O)OCc1cc(=O)n2nc(C3CC3)sc2n1	-4%	·	-3%	-3%	·
COC(=O)CCC(=O)OC1(C)C(=O)C2=CN(CCc3ccccn3)C(c3ccc(OC)cc3)=CC2=C(Br)C1=O (stereo not drawn)	1%[11.6 µM]	-21%[11.4 µM]	-9%[11.6 µM]	-9%[11.5 µM]	14%[14.2 µM]
CCN(CC)S(=O)(=O)c1ccc(/C=C/C(=O)Nc2ccc(N3CCOCC3)cc2)cc1	?	4%	32µM*[quencher]	16µM*	2%
N#CC(c1ccccc1O)N1N=C(c2ccccc2)CC1c1ccccc1 (stereo not drawn)	4%	32µM*	?	?	10%
Cc1cc(SCC(=O)N/N=C/c2ccc(O)c(O)c2O)c(C)cc1Br	13µM*	10µM*	14µM*[quencher]	7.9µM*	5%
Cc1cc(C(=O)Nc2nc(-c3ccccn3)cs2)ccc1[N+](=O)[O-]	6%	?	?	11µM*	-6%
COc1ccc(NC(=O)c2cc(-c3ccco3)nc3ccccc23)cc1S(=O)(=O)N1CCOCC1	-5%	?	?	?	29%
O=C(CCC1N=C2c3ccccc3N=C(SCc3ccc(F)cc3)N2C1=O)NCCc1ccccc1 (stereo not drawn)	-2%	·	3%	1%	·
CCn1c(CSc2nnc3ccccn23)nc2cc(C(=O)O)ccc21	0%	-3%	18%	-6%	4.5µM*
O=[N+]([O-])c1ccc(NC(=S)NCCc2ccccc2)cc1	?	9%	13µM*[quencher]	?	3%
Cc1ccc(S(=O)(=O)c2nnn3c2nc(N2CCC(C)CC2)c2cc(Cl)ccc23)cc1C	-14%	·	-29%	?	·
C=CC(C1=CC(=O)C(OC)=CC1=O)c1ccc(OC)cc1 (stereo not drawn)	?	?	?	16µM*	-30%
COC1=C(Nc2ccc(O)cc2)C(=O)c2ccccc2C1=O	?	10µM*	?	13µM*	-22%
COc1cccc(/C=N/NC(=O)c2cccc([N+](=O)[O-])c2)c1OS(=O)(=O)c1ccccc1	3%	5%	?	-10%	-6%
Cc1cccc(CCNC(=O)c2ccc3c(c2)nc2n3CCCCC2)c1	-5%	·	-12%	?	·
CC(C)C[C@H](NC(=O)c1[nH]cnc1C(=O)Nc1ccc(CNC(=O)OC(C)(C)C)cc1)C(=O)OC(C)(C)C	?	-13%	?	4%	4%
